# Pin1 inh = human Pin1 inhibition. Potency, µM (titrated, usually from 115 µM), most hits filed as inhibitors. 390,000 compounds, 0.009% hits. Pin1 FP peptide displacement, HiFluor488, 10 min. Q13526; active = well fitted inhibition curve with a large enough effect in the polarisation, with a control signal flat, not every such curve was filed as active; inconclusive = small, poorly fitted or top-dose-only effect, or effect the other way, or a change in a side signal; inactive = no such curve, though single readings can be large or run the other way; the % refers to the polarisation
# USP2a inh = USP2a (human) protease inhibition; USP2 core, Ub-CHOP2 coupled fluorogenic reporter, 485/531; Potency, µM (titrated, usually from 38.3 µM), usual class: inhibitors; 330,000 compounds, 0.01% hits; AID 463254
# Target sequence (O75604 whole entry, looked up): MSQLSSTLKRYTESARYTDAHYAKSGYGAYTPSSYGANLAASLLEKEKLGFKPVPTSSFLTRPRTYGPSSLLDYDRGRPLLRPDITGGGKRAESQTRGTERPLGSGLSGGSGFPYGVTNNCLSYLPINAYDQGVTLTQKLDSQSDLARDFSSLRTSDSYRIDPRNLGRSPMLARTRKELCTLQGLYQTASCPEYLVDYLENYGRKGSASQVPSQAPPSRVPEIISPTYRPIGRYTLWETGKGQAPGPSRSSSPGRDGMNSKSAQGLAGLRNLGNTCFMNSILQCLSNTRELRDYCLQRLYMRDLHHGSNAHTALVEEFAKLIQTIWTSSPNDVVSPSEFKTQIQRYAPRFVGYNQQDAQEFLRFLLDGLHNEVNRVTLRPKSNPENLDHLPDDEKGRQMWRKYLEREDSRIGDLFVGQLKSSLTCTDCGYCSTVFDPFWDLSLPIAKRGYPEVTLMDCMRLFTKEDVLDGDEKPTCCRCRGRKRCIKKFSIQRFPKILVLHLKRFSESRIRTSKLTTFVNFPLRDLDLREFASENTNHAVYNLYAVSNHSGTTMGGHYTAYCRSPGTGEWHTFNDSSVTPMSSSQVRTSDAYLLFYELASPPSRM
#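 USP2 core (10nM final) preincubated 30min RT with compound in 20mM Tris-HCl pH 8.0, 2mM CaCl2, 2mM beta-mercaptoethanol, 0.05% CHAPS; 25nM Ub-CHOP2 plus 25nM reporter substrate added, fluorescence (Ex485/Em531) read after 60min.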
# Tb PFK block = blocks T. brucei phosphofructokinase. O15648. T. brucei PFK, ADP-Glo luminescence. Potency, µM (highest dose often 57.5 µM), hits mostly inhibitors. 330,000 compounds, 0.17% hits. AID 485367; note: nearly all actives have a fitted effect of over 60% in size
#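 Compounds were pin-transferred as a titration series up to 57 uM into substrate buffer (0.5 mM F6P, 0.1 mM ATP, pH 8.0), then 1.25 nM PFK was added and reactions ran 45 min before ADP-Glo detection.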
# PI4K2A block = inhibitors of human PI4K2A. Q9BTU6. purified PI4K2A, ADP-Glo luminescence, 1 h; active compounds read low. activity change, negative = inhibition, % at 76.9 µM. 420,000 compounds, 0.13% hits. AID 1346378; in the data active = activity change below about -50%; inconclusive = mostly about -30% to -49%
#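 PI4K2A activity was measured by ADP-Glo luminescence: enzyme (4 ug/mL stock) and phosphatidylinositol (1.2 mM stock) in Tris pH 7.5/MgCl2/EGTA/Triton X-100 buffer were reacted with ATP (300 microM stock) for one hour at ambient temperature.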
# Tb PGK inh = inhibitors of T. brucei phosphoglycerate kinase; P07378; PGK/GAPDH coupled, Kinase-Glo luminescence, 60 min; Potency, µM (titrated, usually from 57.5 µM), most hits filed as inhibitors; 380,000 compounds, 0.043% hits; AID 602233; note: nearly all actives have a fitted effect of over 60% in size
#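 Luminescent ATP detection (Kinase-Glo Plus) follows a 60-minute room-temperature incubation, with wells lacking PGK as controls. Buffer: 100 mM TEA (pH 7.6), 5 mM MgCl2, 0.01% Tween-20. Coupling enzyme GAPDH (100 nM final) supplies unstable 1,3-BPG in-well.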
# Hits are given with their value; 0 = inactive; ? = inconclusive; - = no result given; ! = repeats disagree. Rows were chosen to be rich in hits. Some 0.28% of all compounds tested hit in one or more screens of this group. Unless noted, calls come from the whole dose curve; as a rule, active = well fitted curve in the direction sought with a large enough effect; inconclusive = small, poorly fitted or top-dose-only effect, or another doubt; inactive = no such curve, though single readings can be large; an effect the other way counts as inactive or inconclusive.
SMILES,Pin1 inh,USP2a inh,Tb PFK block,PI4K2A block,Tb PGK inh
COc1cc(NS(=O)(=O)c2ccc(NC(=S)NC(=O)/C=C/c3ccco3)cc2)ncn1,?,0,0,0,20µM
O=C(Nc1ccc(Cl)c(Cl)c1)Oc1ccc(NC(=O)c2ccco2)cc1,0,0,13.5µM,0,0
CCOc1ccc(NC(=S)NC(=O)/C=C/c2ccco2)cc1,0,0,0,0,0
COc1ccc(NC(=O)CSc2nc(NS(=O)(=O)c3ccccc3)cc(=O)[nH]2)cc1,-,0,?,-52.8,?
O=C(/C=C/c1ccco1)N1CCc2ccccc21,0,0,0,-52.9,?
O=Cc1ccc(N2CCN(S(=O)(=O)c3ccc4c(c3)CC(=O)N4)CC2)cc1,-,-,-,-56.1,-
COc1ccc(-c2nn(-c3ccccc3)cc2/C=C2/SC(=S)N(CCC(=O)O)C2=O)cc1,?,0,0,0,20µM
COc1cc(Br)c(C(=O)c2nccc3cc(OC)c(OC)cc23)cc1OC,0,0,0,-52.1,0
COc1cccc(C2c3c(ncn(-c4ccccc4-c4ccccc4)c3=N)Oc3ccc4ccccc4c32)c1 (stereo unspecified),0,-,-,-,-
COc1ccc(C(C#N)c2ccc(=O)[nH]n2)cc1 (stereo unspecified),0,0,0,-62.2,0
CC(=O)Nc1ccc(OC2=NS(=O)(=O)c3ccccc32)cc1,0,-,-,-,-
Cc1nn(-c2nc3ccccc3[nH]2)c(=O)c2ccccc12,0,0,?,-81.4,?
Cc1cccc2sc(N(Cc3cccnc3)C(=O)CCOc3ccccc3)nc12,0,-,-,-58.8,0
CO[C@@H]1[C@@H](OC)[C@H](C)[C@@](O)(CC(=O)O)O[C@H]1[C@H](C)[C@H]1O[C@@]2(CC[C@@](C)([C@H]3CC[C@@](C)([C@@H]4O[C@@H]([C@H]5O[C@](C)(O)[C@H](C)C[C@@H]5C)C[C@@H]4OC4C[C@H](OC)[C@@H](OC)[C@H](C)O4)O3)O2)C[C@H](O)[C@H]1C (stereo partly specified),-,-,-,0,-
CN(C)/C=C1/C(=O)N(c2ccc([N+](=O)[O-])cc2)N=C1c1ccccc1,-,0,0,-,-
FC(F)(F)C1=Nc2cccc3cccc(c23)N1,-,10µM,0,-64.3,0
COc1cccc2c1C(=O)C=C(C)C2=O,0,0,0,0,0
OC[C@H]1OC(O)[C@H](O)[C@@H](O)[C@H]1O (stereo partly specified),0,0,0,0,0
Cc1ccc(NC(=O)CN2C(=O)S/C(=C/c3ccc(-c4cc(C(=O)O)ccc4C)o3)C2=O)cc1C,?,0,?,0,20µM
CCNc1cccc(S(=O)(=O)N2CCN(S(=O)(=O)c3ccc4c(c3)OCCO4)CC2)c1,0,-,-,-,-
CCOC(=O)c1c(N2C(=O)Nc3cc(Cl)c(Cl)cc3N2O)sc2c1CCCCC2,53.6µM,0,0,0,0
CCOC(=O)c1c(-n2cnnn2)sc2c1CCCC2,0,0,0,0,0
O=C(CSc1nc(NS(=O)(=O)c2ccccc2)cc(=O)[nH]1)Nc1ccc(Cl)cc1,0,0,?,0,?
COc1cc(F)c(S(=O)(=O)N2CCCN(S(=O)(=O)c3ccc4c(c3)OCCO4)CC2)c(F)c1,0,-,-,-,-
Cc1cccc(NC(=O)CNCC(=O)Nc2cccc(C)c2C)c1C,0,0,0,0,0
SMILES,Pin1 inh,USP2a inh,Tb PFK block,PI4K2A block,Tb PGK inh
O=C(O)C1=CC(=C(c2ccc(O)c(C(=O)O)c2)c2ccc(O)c(C(=O)O)c2)C=CC1=O,-,1.12µM,?,-85.7,-
CC(C)NC(=O)c1ccc2c3n(nc2c1)-c1ccccc1CO3,0,0,?,-62.6,?
Cc1ccc(S(=O)(=O)C(CNC(=O)COc2ccccc2)c2cccs2)cc1 (stereo unspecified),0,-,-,0,10µM
Cc1cc(Cl)ccc1OCCCC(=O)NO,0,0,13.5µM,0,0
O=C1c2ccccc2-c2nnc(-c3ccccc3)cc21,0,0,0,?,?
COc1ccc(C(=O)/C=C(\C)Nc2ccc(NC(C)=O)cc2)cc1,0,0,0,0,0
CN(C)/C=C1\C(=O)N(c2ccc([N+](=O)[O-])cc2)N=C1c1ccccc1,0,0,0,-50.7,0
COc1cccc(C2c3c(ncn(-c4ccc(Br)cc4)c3=N)Oc3ccc4ccccc4c32)c1 (stereo unspecified),0,-,-,-,-
Cc1cc(Cl)ccc1OCCCC(N)=O,0,0,0,0,0
O=C(Nc1ccc(OC(=O)c2ccco2)cc1)c1ccco1,0,0,0,?,?
O=c1ccc(N=Nc2ccccc2)ccc1O,?,0,0,-60.0,0
C/C(=C\C(=O)c1ccccc1)Nc1ccc(O)cc1,0,0,0,-53.6,0
O=C(c1ccccc1O)N(Cc1ccco1)Cc1cccs1,0,-,-,-,-
Cc1cccc2sc(N(Cc3cccnc3)C(=O)COc3ccccc3)nc12,0,-,-,0,0
O=C1CCC2=C1C(c1ccccc1Cl)N=C(Nc1nc3ccccc3o1)N2 (stereo unspecified),0,-,-,-,-
COc1ccc(NS(=O)(=O)c2ccc3c(c2)[C@H]2C=CC[C@H]2[C@@H](c2ccc(C(=O)O)cc2)N3)cc1,-,0,0,0,28.2µM!
Cc1cc(S(=O)(=O)C(CNC(=O)COc2ccccc2)c2cccs2)ccc1F (stereo unspecified),0,-,-,0,0
COC1=CC(=O)c2nc(Cl)ccc2C1=O,-,-,-,-57.7,-
O=C1CC(=O)N(Cc2cccs2)C(=O)N1,?,0,0,0,0
CC(C)[C@@H](CO)NC(=O)c1ccc2c3n(nc2c1)-c1ccccc1CO3,0,0,0,0,0
COc1ccc(NC(=O)c2cccnc2)cc1,0,0,0,0,0
CCCCCOc1ccccc1/C(=C\SC)n1ccnc1,-,-,-,0,-
Cc1cccc(NC(=O)CNC(=O)c2cccc(-n3cccc3)c2)c1C,0,0,21.3µM,0,?
Cc1nn(-c2ccc3ccccc3c2)c(=O)c2ccccc12,0,0,0,0,0
O=C1CC(=O)N(Cc2ccco2)C(=O)N1,?,0,23.9µM,?,5.01µM
SMILES,Pin1 inh,USP2a inh,Tb PFK block,PI4K2A block,Tb PGK inh
COc1ccc(-c2cc3c(nn2)-c2ccccc2C3=O)cc1,0,0,0,-56.5,?
CC(C)C[C@@H]1[C@H](c2ccccc2)OC(=O)N1CCCN1CCCCCC1,-,-,-,0,-
COc1ccc(C2=CC(=O)C=CC2=O)cc1,-,0,6.75µM,-,-
COc1ccc(C2Nc3ccccc3C(=O)N2CCO)cc1COc1ccc(NC(C)=O)cc1 (stereo unspecified),0,-,-,-,-
C/C(=C\C(=O)c1cccnc1)Nc1ccc(O)cc1,0,0,0,-60.7,0
OCC1O[C@H]([S-])[C@H](O)[C@@H](O)[C@@H]1O.[Au+] (stereo partly specified),-,-,-,-55.1,-
COc1cc(N)c(C(=O)c2nccc3cc(OC)c(OC)cc23)cc1OC,0,0,0,0,0
CCN1CCN(c2cccc(Nc3nn4c(=O)c5ccccc5nc4s3)c2)CC1,0,-,-,-,-

# High-throughput results from PubChem BioAssay.
